# Reference: PubChem BioAssay
# Inconclusive results are not listed. Calls of active or inactive are those of the source.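 The calls were made as follows, unless noted: active = normalized viability below 100% at a tested concentration; inactive = the rest.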
# What was measured:
# [1] = growth inhibition of DIPG glioma cells, dose response, cell-based, SU-DIPG-XVII, MIPE5.0, CellTiter-Glo, qHTS (AID 1347060; cut-off not given, nearly all actives have AC50 up to about 26 µM;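 also: cells exposed to compound for 48 hours before viability readout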); conditions: SU-DIPG-XVII viability, CellTiter-Glo ATP luminescence
# [2] = growth inhibition of DIPG glioma cells, dose response, cell-based, SU-DIPG-XIII, MIPE4.0, CellTiter-Glo, qHTS (AID 1347061; cut-off not given, nearly all actives have AC50 up to about 37 µM;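 also: cells exposed to compound for 48 hours before readout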); conditions: SU-DIPG-XIII viability, CellTiter-Glo ATP luminescence
# [3] = growth inhibition of DIPG glioma cells, dose response, cell-based, SU-DIPG-IV, MIPE4.0, CellTiter-Glo, qHTS (AID 1347063; cut-off not given, nearly all actives have AC50 up to about 30 µM;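 also: compound exposure lasted 48 hours before the viability readout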); conditions: SU-DIPG-IV viability, CellTiter-Glo ATP luminescence
# [4] = viability loss in pontine glioma line – cell-based, SU-DIPG-XXV, MIPE5.0, CellTiter-Glo, qHTS, dose response (AID 1347065; cut-off not given, nearly all actives have AC50 up to about 26 µM;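 also: cells exposed to compound for 48 hours before ATP readout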); conditions: CellTiter-Glo ATP luminescence
# [5] = SU-DIPG-VI glioma cell viability, MIPE4.0 library, CellTiter-Glo luminescence, qHTS (AID 1347066; cut-off not given, nearly all actives have AC50 up to about 30 µM;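 also: cells exposed to compound for 48 hours before readout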); conditions: CellTiter-Glo ATP luminescence
# [6] = JHH-DIPG-1 glioma cell viability, MIPE5.0 library, CellTiter-Glo luminescence, qHTS (AID 1347067; cut-off not given, nearly all actives have AC50 up to about 26 µM;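 also: cells exposed to compound for 48 hours before readout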); conditions: JHH-DIPG-1 glioma viability, CellTiter-Glo ATP luminescence
# [7] = growth inhibition of DIPG glioma cells, dose response, cell-based, SU-DIPG-XIII, MIPE5.0, CellTiter-Glo, qHTS (AID 1347064; cut-off not given, nearly all actives have AC50 up to about 23 µM;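 also: cells exposed to compound for 48 hours before the viability read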); conditions: SU-DIPG-XIII viability, CellTiter-Glo ATP luminescence
# [8] = SU-DIPG-XXV glioma cell viability, MIPE5.0 library, qHTS (AID 1347068; cut-off not given, nearly all actives have IC50 up to about 30 µM;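 as to IC50: cells exposed to compound for 48 hours before viability readout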)
# [9] = sensitizers of A549 cells to miR-34 induction, primary screen, imaging, A549 dox-inducible miR-34, nuclei and caspase counts (AID 1347080;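 active = compounds whose cell count with miR-34 switched on is under 0.7 times the count with it off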); conditions: A549 miR-34 inducible, Hoechst nuclei count, 48 h
# [10] = modifiers of HSF1 nuclear foci, imaging, Selleck Cancer Library (AID 1347162; in the data active = plate-normalised HSF1 focus index below about 0.46); conditions: human cells, at 10 µM; SSMD: measured here: HSF1 foci SSMD mean; cell count: measured here: cell number; plate-normalised HSF1 focus index: stronger effect = lower value
# [11] = survival rescue of mitochondrial mutant cells in low glucose, primary screen, MELAS cybrids, Rieske KO mouse fibroblasts, CellTiter-Glo (AID 1508586;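 active = mean z-score across replicates of 1.96 or higher in either the MELAS or the Rieske mutant cell line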;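 also: z relative to plate mean and SD of compound and empty wells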)
# [12] = ovarian cancer cell viability with rucaparib, profiling panel, oncology-focused library, rucaparib conditional (AID 1508598); conditions: patient-derived ovarian cancer cells, CellTiter-Glo viability, 144 h, stronger effect = lower value
smiles,measurement,setting,value
Cc1ccc(S(=O)(=O)Nc2cc(Cl)ccc2C(=O)Nc2nc(-c3ccccc3)cs2)cc1,AC50,[1],7.42 µM (active)
same,AC50,[2],10.5 µM (active)
same,AC50,[3],16.6 µM (active)
same,AC50,[4],8.33 µM (active)
same,AC50,[5],5.26 µM (active)
same,AC50,[6],1.05 µM (active)
Cc1cc(C(=O)N2CCN(c3cccc(Cl)c3)CC2)n(-c2ccccc2)n1,AC50,[1],7.42 µM (active)
same,outcome,[2],inactive
same,AC50,[4],9.34 µM (active)
same,outcome,[5],inactive
CS(=O)(=O)N1CCN(Cc2cc3nc(-c4cccc5[nH]ncc45)nc(N4CCOCC4)c3s2)CC1,AC50,[1],1.18 µM (active)
same,AC50,[2],5.26 µM (active)
same,AC50,[3],0.166 µM (active)
same,AC50,[7],1.32 µM (active)
same,AC50,[4],0.661 µM (active)
same,IC50,[8],4.17 µM (active)
same,fold change,"[9]; stronger effect = lower value, cell number ratio, induced over uninduced",0.864 (inactive)
same,fold change,[9]; measured here: relative caspase fold change +Dox/-Dox,0.859
same,cell count,"[9]; measured here: total cells with miR-34 induction, stronger effect = lower value",1360
same,cell count,[9]; measured here: total cells without miR-34 induction,1570
same,SSMD,[10],-1.97
same,cell count,[10],6530
same,plate-normalised HSF1 focus index,[10],0.899 (inactive)
same,z-score,"[11]; MELAS cybrid survival, CellTiter-Glo 48 h, stronger effect = higher value",3.74 (active)
same,z-score,"[11]; Rieske KO mouse fibroblast survival, CellTiter-Glo 72 h",1
same,viability,"[12]; at 0.000305 µM, OCI-C5x cells, with rucaparib 10 µM, 100% = cells with rucaparib alone",111% (inactive)
same,viability,"[12]; at 0.000305 µM, OCI-C5x cells, without rucaparib",127% (inactive)
same,viability,"[12]; at 0.000305 µM, OCI-P5x cells, with rucaparib 20 µM, 100% = cells with rucaparib alone",98.9% (active)
same,viability,"[12]; at 0.000305 µM, OCI-P5x cells, without rucaparib",94.9% (active)
same,viability,"[12]; at 0.00122 µM, OCI-C5x cells, with rucaparib 10 µM, 100% = cells with rucaparib alone",121% (inactive)
same,viability,"[12]; at 0.00122 µM, OCI-C5x cells, without rucaparib",119% (inactive)
same,viability,"[12]; at 0.00122 µM, OCI-P5x cells, with rucaparib 20 µM, 100% = cells with rucaparib alone",98.2% (active)
same,viability,"[12]; at 0.00122 µM, OCI-P5x cells, without rucaparib",92.1% (active)
same,viability,"[12]; at 0.00488 µM, OCI-C5x cells, with rucaparib 10 µM, 100% = cells with rucaparib alone",109% (inactive)
same,viability,"[12]; at 0.00488 µM, OCI-C5x cells, without rucaparib",120% (inactive)
same,viability,"[12]; at 0.00488 µM, OCI-P5x cells, with rucaparib 20 µM, 100% = cells with rucaparib alone",94.4% (active)
same,viability,"[12]; at 0.00488 µM, OCI-P5x cells, without rucaparib",93.2% (active)
same,viability,"[12]; at 0.0195 µM, OCI-C5x cells, with rucaparib 10 µM, 100% = cells with rucaparib alone",111% (inactive)
same,viability,"[12]; at 0.0195 µM, OCI-C5x cells, without rucaparib",118% (inactive)
same,viability,"[12]; at 0.0195 µM, OCI-P5x cells, with rucaparib 20 µM, 100% = cells with rucaparib alone",96.3% (active)
same,viability,"[12]; at 0.0195 µM, OCI-P5x cells, without rucaparib",87.5% (active)
same,viability,"[12]; at 0.0781 µM, OCI-C5x cells, with rucaparib 10 µM, 100% = cells with rucaparib alone",114% (inactive)
same,viability,"[12]; at 0.0781 µM, OCI-C5x cells, without rucaparib",108% (inactive)
same,viability,"[12]; at 0.0781 µM, OCI-P5x cells, with rucaparib 20 µM, 100% = cells with rucaparib alone",92.7% (active)
same,viability,"[12]; at 0.0781 µM, OCI-P5x cells, without rucaparib",88.1% (active)
same,viability,"[12]; at 0.313 µM, OCI-C5x cells, with rucaparib 10 µM, 100% = cells with rucaparib alone",105% (inactive)
same,viability,"[12]; at 0.313 µM, OCI-C5x cells, without rucaparib",107% (inactive)
same,viability,"[12]; at 0.313 µM, OCI-P5x cells, with rucaparib 20 µM, 100% = cells with rucaparib alone",72.6% (active)
same,viability,"[12]; at 0.313 µM, OCI-P5x cells, without rucaparib",78.2% (active)
same,viability,"[12]; at 1.25 µM, OCI-C5x cells, with rucaparib 10 µM, 100% = cells with rucaparib alone",125% (inactive)
same,viability,"[12]; at 1.25 µM, OCI-C5x cells, without rucaparib",123% (inactive)
same,viability,"[12]; at 1.25 µM, OCI-P5x cells, with rucaparib 20 µM, 100% = cells with rucaparib alone",82.3% (active)
same,viability,"[12]; at 1.25 µM, OCI-P5x cells, without rucaparib",82.1% (active)
same,viability,"[12]; at 5 µM, OCI-C5x cells, with rucaparib 10 µM, 100% = cells with rucaparib alone",114% (inactive)
same,viability,"[12]; at 5 µM, OCI-C5x cells, without rucaparib",120% (inactive)
same,viability,"[12]; at 5 µM, OCI-P5x cells, with rucaparib 20 µM, 100% = cells with rucaparib alone",54.2% (active)
same,viability,"[12]; at 5 µM, OCI-P5x cells, without rucaparib",70.8% (active)
CCc1cc(-c2n[nH]c(C)c2-c2ccc3c(c2)OCCO3)c(O)cc1O,AC50,[1],18.6 µM (active)
same,AC50,[2],7.43 µM (active)
same,AC50,[3],2.64 µM (active)
same,AC50,[4],16.6 µM (active)
same,AC50,[6],20.9 µM (active)
same,IC50,[8],20.9 µM (active)
same,SSMD,[10],1.15
same,cell count,[10],5920
same,plate-normalised HSF1 focus index,[10],1.07 (inactive)
N#CC(c1ccnc(NCCc2cccnc2)n1)c1nc2ccccc2s1 (stereo not given),AC50,[1],11.8 µM (active)
same,outcome,[2],inactive
same,AC50,[3],13.2 µM (active)
same,AC50,[4],11.8 µM (active)
same,AC50,[6],18.6 µM (active)
same,outcome,[8],inactive
COc1cc(C(C)C)c2c(c1)S(=O)(=O)N(COc1cc(=O)n3cccc(OCCN4CCCCC4)c3n1)C2=O,AC50,[1],23.5 µM (active)
same,outcome,[2],inactive
same,AC50,[4],20.9 µM (active)
